Measured values published in PubChem BioAssay (NCI).
The panel holds about 79,000 compounds, 15% with a hit somewhere; the sample as a whole holds those more often. Values without a mark were called inactive. The source made the active and inactive calls. Cut-off read from the data, not from the text of the source: active = growth inhibition above about 70%; inactive = the rest.

Experiments:
[1] = NCI Yeast Anticancer Drug Screen. Data for the rad50 strain (AID 155);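 note: 0% = growth of vehicle-only cultures of the same strain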; settings: S. cerevisiae rad50 strain growth inhibition; at 50.0 µM; active compounds read high
Summary of the method: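 Growth of the mutant yeast was measured after compound exposure and referenced to vehicle-treated cultures.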

[2] = NCI Yeast Anticancer Drug Screen. Data for the mec2-1 strain (AID 157); settings: S. cerevisiae mec2-1 strain, at 50.0 µM, active compounds read high
Summary of the method: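 Cells of the genetically defined mec2-1 yeast strain are incubated with test compound. Inhibition of growth is calculated against vehicle-treated controls.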

[3] = NCI Yeast Anticancer Drug Screen. Data for the sgs1 mgt1 strain (AID 161);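 note: 0% = growth of cultures given vehicle only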; settings: S. cerevisiae sgs1 mgt1 strain, at 50.0 µM, active compounds read high
Summary of the method: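 Genetically altered yeast, compound exposure, growth inhibition relative to vehicle.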

[4] = NCI Yeast Anticancer Drug Screen. Data for the cln2 rad14 strain (AID 165);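 note: 0% = growth equal to vehicle treated cultures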; settings: S. cerevisiae cln2 rad14 strain, at 50.0 µM, active compounds read high
Summary of the method: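 The screen exposed genetically defined yeast (cln2 rad14) to test compounds and scored growth inhibition relative to vehicle-treated controls.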

[5] = NCI Yeast Anticancer Drug Screen. Data for the mlh1 rad18 strain (AID 175); settings: S. cerevisiae mlh1 rad18 strain growth inhibition; at 50.0 µM; active compounds read high
Summary of the method: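 Compound-treated yeast growth, normalised to vehicle controls. Strain bears defined DNA repair mutations.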

[6] = NCI Yeast Anticancer Drug Screen. Data for the bub3 strain (AID 167); settings: S. cerevisiae bub3 mutant strain, at 50.0 µM, active compounds read high
Summary of the method: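 Whole-cell yeast assay. The mutant strain was incubated with compounds, and growth inhibition was determined by comparison with vehicle-treated cells.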

SMILES	growth inhibition [1]	growth inhibition [2]	growth inhibition [3]	growth inhibition [4]	growth inhibition [5]	growth inhibition [6]
O=C(Sc1c[nH]c(=O)[nH]c1=O)c1ccc(N(CCCl)CCCl)cc1	29.6%	-18.4%	19.9%	-24.8%	-1.05%	
ClCc1ccccc1	40%	8.8%	4.9%	-19.7%	22.5%	
C[C@]12CCC(=O)C=C1CC[C@@H]1[C@@H]2CC[C@]2(C)C(=O)[C@H](n3ccnc3)C[C@@H]12	-1.35%	2.45%	0.9%	3.2%	5.65%	
O=C(CC(=O)c1ccccc1)c1ccccc1.[Tl]	96.2% (active)	91.5% (active)	97.5% (active)		98.1% (active)	88.7% (active)
CCN(CC)[P+](C1=C(Cl)C(=O)C(Cl)=C(Cl)C1=O)(N(CC)CC)N(CC)CC	1.25%	-12%	-6.6%	-19.5%	-17.5%	
COc1ccc(S(=O)(=O)F)cc1NC(=O)CCc1ccc(N2C(N)=NC(N)=NC2(C)C)cc1Cl	79.8% (active)	78.5% (active)	86.8% (active)	16.2%	65.2%	
CCCC[N+]1(C)CCCC1c1cccnc1 (stereo not given)	-15.5%	-7.1%	5.3%	-10.2%	-7.85%	
CC([NH-])C(=O)O.[Cl][Pt][Cl] (stereo not given)	-25.6%	-9.6%		7.55%	-9.55%	-10.6%
COc1ccc(C(O)(C(=O)OCCSC)c2ccc(OC)cc2)cc1	-5.1%	2.85%		-21.5%	0.1%	9%
O=C1C(=C([O-])c2ccccc2)C(=O)c2ccccc21.O=C1C(=C([O-])c2ccccc2)C(=O)c2ccccc21.[Fe+2]	19.4%	28.9%		22.2%	15.8%	28.1%
ClCCN(CCCl)c1ccc2c(c1)Cc1cc(Br)ccc1-2	15%	2%		30.8%	6.9%	2.6%
CC(C)C1C=Cc2ccccc21 (stereo not given)	13.8%	1.85%		-13.1%	28.8%	-3.55%
O=C(O)C(Cc1cnc[nH]1)N1C(=O)c2ccccc2C1=O (stereo not given)	-16.6%	-12.9%		-24.9%	-8.85%	-10%
CC(CCC#N)([N+](=O)[O-])[N+](=O)[O-]	17.1%	12.8%		0.5%	12.9%	10.3%
O=[N+]([O-])c1ccc(N2CC2)c([N+](=O)[O-])c1	1.85%	-1.95%		20%	5.45%	-0.95%
COc1cc2c(c(OC)c1OC)-c1ccc(SC)c(=O)cc1[C@@H](NC(C)=O)CC2	-12.4%	-16.9%	-19.1%		-7.3%	-27.4%
CCOP(=O)(OCC)Oc1ccc(S(C)=O)cc1 (stereo not given)	-1.95%	-14.8%		-10.2%	-0.25%	8.75%
CC(C)(C)N1COC2CCCCC21 (stereo not given)	17.4%	-3.2%		-4.25%	14.6%	16.4%
CC(C)=CCC/C(C)=N\N=C(N)N	5.35%	-8.65%		-20.5%	-15.6%	-2.8%
COc1c(O)cc2c(c1OC)-c1ccc(SC)c(=O)cc1C(NC(C)=O)CC2 (stereo not given)	10.4%	-9.4%	4.95%		23.9%	1.95%
NCCCC(N)P(=O)(O)O (stereo not given)	12.3%	-1.6%		-106%	5.55%	1%
c1ccc2sc(SNC3CCCCC3)nc2c1	-29.7%	-65.1%		-128%	2.4%	13.6%
CC(=O)OC1CCC2(C)C(CC(=O)C3C2CCC2(C)C(OC(C)=O)CCC32)C1 (stereo not given)	7.35%	7.35%		15.8%	2.15%	-4.2%
